The text below walks through data of publication PMC4336329 (PLoS ONE, 2015).

Among all 310,000 compounds or so, about 2,200 (0.71%) showed an effect of 50% or more. Effects have a minus sign here. This excerpt belongs to a sample that is enriched for strong results.

Chain of human ether-à-go-go-related gene (hERG) potassium channel (Q12809 whole entry, looked up): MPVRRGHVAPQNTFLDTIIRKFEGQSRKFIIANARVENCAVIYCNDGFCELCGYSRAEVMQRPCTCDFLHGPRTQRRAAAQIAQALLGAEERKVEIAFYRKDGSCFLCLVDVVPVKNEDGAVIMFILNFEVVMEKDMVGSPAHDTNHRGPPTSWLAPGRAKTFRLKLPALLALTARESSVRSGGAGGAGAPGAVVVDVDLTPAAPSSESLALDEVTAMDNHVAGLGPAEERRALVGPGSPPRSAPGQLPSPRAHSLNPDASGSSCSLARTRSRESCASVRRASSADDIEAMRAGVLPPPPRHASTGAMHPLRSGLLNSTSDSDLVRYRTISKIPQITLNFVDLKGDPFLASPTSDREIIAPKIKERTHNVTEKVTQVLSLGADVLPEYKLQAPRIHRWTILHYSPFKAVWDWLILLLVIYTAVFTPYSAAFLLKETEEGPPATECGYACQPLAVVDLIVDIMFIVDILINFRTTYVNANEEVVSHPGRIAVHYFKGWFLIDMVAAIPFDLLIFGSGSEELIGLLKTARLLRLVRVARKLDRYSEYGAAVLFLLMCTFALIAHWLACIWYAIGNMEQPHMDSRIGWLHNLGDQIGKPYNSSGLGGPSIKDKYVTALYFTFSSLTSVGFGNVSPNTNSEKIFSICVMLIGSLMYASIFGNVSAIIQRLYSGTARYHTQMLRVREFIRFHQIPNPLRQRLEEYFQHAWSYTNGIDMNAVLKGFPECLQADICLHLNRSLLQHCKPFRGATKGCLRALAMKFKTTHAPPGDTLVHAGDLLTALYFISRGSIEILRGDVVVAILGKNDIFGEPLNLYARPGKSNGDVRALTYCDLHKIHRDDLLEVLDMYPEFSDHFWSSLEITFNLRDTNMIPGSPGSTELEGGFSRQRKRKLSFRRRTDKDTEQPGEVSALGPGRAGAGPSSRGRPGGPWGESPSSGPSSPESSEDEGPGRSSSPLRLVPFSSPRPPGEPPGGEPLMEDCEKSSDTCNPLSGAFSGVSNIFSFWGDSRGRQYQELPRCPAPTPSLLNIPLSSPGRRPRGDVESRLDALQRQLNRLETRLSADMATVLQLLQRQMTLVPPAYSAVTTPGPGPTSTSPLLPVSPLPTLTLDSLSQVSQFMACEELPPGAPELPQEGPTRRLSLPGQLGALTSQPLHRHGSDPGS

The assay concerns the target human ether-à-go-go-related gene (hERG) potassium channel (human, UniProt Q12809). Put plainly: primary screen, population patch clamp on CHO cells stably expressing hERG; higher = less effect of the substance.
For the compound `Cc1ccc(Nc2nc(N)nc(CN3CCN(Cc4ccc5c(c4)OCO5)CC3)n2)cc1Cl`, the “hERG current change (%, negative = inhibition) at 1uM” value came out at -34.6%.
The same measure for `CC1(C)CC(=O)C(C=NCCN2CCN(CC(=O)Nc3ccc(Cl)cc3)CC2)=C(O)C1`: 2.52%; for `Cc1cccc(OCC(O)Cn2c(=N)n(CCN3CCOCC3)c3ccccc32)c1.Cl` (stereo not drawn): -8.29%.
The same measure for `O=C(CSc1nnc(CNC(=O)c2ccc(F)cc2)o1)Nc1nccs1`: 13.2%; for `CC(=O)N1CCc2cc(Br)cc(S(=O)(=O)CCC(=O)N3CCN(c4ccccn4)CC3)c21`: 6.2%.
The same measure for `O=[N+]([O-])/C(C(Cl)=C(Cl)Cl)=C(\Sc1ccccc1)N1CCCCC1`: -3.16%.
For the compound `CCOC(=O)C1CCCN(CC(O)COC(c2ccccc2)c2ccccc2)C1` (stereo not drawn), the “hERG current change (%, negative = inhibition) at 1uM” value is reported as -78.8%.
The same measure for `O=C1c2ccsc2SCCN1Cc1cccc(Cl)c1`: 8.86%.
Take `COc1cc2c(cc1OC)CN(c1nc(CN3CCCC3)nc3sc(C)c(C)c13)CC2`: the “hERG current change (%, negative = inhibition) at 1uM” value is -22.9%.
The same measure for `Nc1c(-c2ccccc2)nc(Cl)nc1-c1ccccc1`: 13.2%; for `O=C(c1cc(COc2ccc3ncccc3c2)on1)N1CCCC1`: 13.5%.
The same measure for `CCN(CC)c1ccc(CNc2nc3ccccc3n2CCN2CCOCC2)cc1`: -76.1%; for `COc1ccc(-c2nc(-c3cccs3)c(-c3cccs3)[nH]2)cc1OC`: 20.3%.
The same measure for `O=C(C[n+]1cn(C(F)F)c2ccccc21)c1ccc(Br)cc1.[Br-]`: 3.52%.
As for `CCOC(=O)c1sc2nc(C)nc(NCc3ccc(F)cc3)c2c1C`, the “hERG current change (%, negative = inhibition) at 1uM” value is given as 17.8%.
The same measure for `Cc1ccc(-c2cc(-c3ccc(C)cc3)[n+](-c3ccccc3)c(-c3ccc(C)cc3)c2)cc1.[O-][Cl+3]([O-])([O-])[O-]`: -77.3%.
The same measure for `CCN(CC)CCN(C(=O)c1ccc([N+](=O)[O-])cc1)c1nc2c(OC)cccc2s1.Cl`: -53.4%; for `CC(C)N1CCc2c(sc(NC(=O)CCS(=O)(=O)c3ccccc3)c2C(N)=O)C1.Cl`: -2.04%; for `O=C(NCC1CCCO1)c1ccc2c(=O)n(Cc3ccco3)c(SCC(=O)N3CCCC3)nc2c1` (stereo not drawn): -54%.
The same measure for `CCOC(=O)C1CCCN(Cc2nc(N)nc(Nc3ccc(C)cc3)n2)C1` (stereo not drawn): -47.6%; for `CC(=O)N1CCN(CC(=O)Nc2ccccc2Sc2ccccc2)CC1`: -29.8%.
In the case of `CCC(CC)c1nnc(NC(=O)C23CC4CC(CC(NC(C)=O)(C4)C2)C3)s1`, the “hERG current change (%, negative = inhibition) at 1uM” value was 0.699%.
The same measure for `CCCC(=O)Nc1ccc(N2CCN(CC)CC2)c(Cl)c1.Cl`: -17.9%; for `OCC1(Cc2ccccc2)CCN(C2CCN(c3ccc(F)c(F)c3)CC2)CC1`: -124%.
For `CC(C)CCCN1C(N(C)C)=NC[C@@H]1Cc1ccccc1`, the “hERG current change (%, negative = inhibition) at 1uM” value came out at -2.29%.
The same measure for `Cc1cc(/C=N/NC(N)=S)c(C)n1-c1ccc(Cl)cc1`: 1.13%; for `COc1cc(/C=N\NC(=O)C(C)(C)O)ccc1OC/C=C/c1ccccc1`: 13%; for `Cc1ccccc1C(=O)Nc1ccnn1C1CCN(Cc2cnn(C)c2)CC1`: -1.26%.
The same measure for `COC(=O)C1=C(N)Oc2cc(N(C)C)ccc2C1c1ccccc1OC` (stereo not drawn): -84.1%; for `CCOC(=O)c1ccc(NC(=O)CSc2ccc(-c3ccncc3)nn2)cc1`: 9.76%; for `Cc1ccc(-c2csc3nc(C(C)C)oc(=O)c23)c(C)c1`: 13.5%.
For the compound `OC(COc1cccc2ccccc12)CN1CCCC1` (stereo not drawn), the “hERG current change (%, negative = inhibition) at 1uM” value amounted to -1.17%.
The same measure for `COC(=O)C1=NN(N=O)C2(CC(=O)N(c3cc(C)cc(C)c3)C2=O)C1` (stereo not drawn): 9.48%; for `CN(CC(=O)Nc1c(Cl)cccc1Cl)C(=O)CNC(=O)c1ccco1`: 8.71%; for `COc1cc(C(=O)NC2CCCCC2)ccc1OC1CCN(C(C)=O)CC1`: 11.4%.
The same measure for `O=C(O)C(=O)O.c1ccc(-c2ccccc2OCCCN2CCCC2)cc1`: -49.4%; for `COc1ccc(-c2nc(CS(=O)CC(=O)NCc3ccco3)c(C)o2)cc1` (stereo not drawn): -1.89%.
The same measure for `CCN(CC)CCNC(=O)c1ccc(Cl)c(S(=O)(=O)N2CCCCCC2)c1.Cl`: -52.2%; for `Nc1ccc(Sc2ccccc2Cl)nc1`: 0.8%.
As to `Cc1ccc(S(=O)(=O)N2CCN(c3nc(CN4CCCC4)nc4sc(C)c(C)c34)CC2)cc1`, the “hERG current change (%, negative = inhibition) at 1uM” value is reported as -48.8%.
`CCOc1ccc(Nc2nc(Cc3nnc(SCC(=O)NC4CCCCC4)n3C)cs2)cc1`: the “hERG current change (%, negative = inhibition) at 1uM” value is -7.35%.
The same measure for `CC(C)OCC(O)CN1CCC(Cc2ccccc2)CC1.Cl` (stereo not drawn): -2.15%; for `N#Cc1ccccc1OCc1cccc(S(=O)(=O)N2CCOCC2)c1`: 11.3%.
The same measure for `CCOc1ccc(C(=O)COC(C)=O)cc1`: 9.74%; for `COc1cccc(CN2CCN(Cc3[nH]c4ccccc4c3C)CC2CCO)c1` (stereo not drawn): -11.2%.
In the case of `Cc1ccccc1N/N=C1\CCCNC1=O`, the “hERG current change (%, negative = inhibition) at 1uM” value came to 6.51%.
The same measure for `Cc1ccc(C2(C)NC(=O)N(CC(=O)Nc3cc(S(=O)(=O)N4CCOCC4)ccc3C)C2=O)cc1` (stereo not drawn): -9.42%; for `CSc1ccc(/C=C(/NC(=O)c2ccccc2)C(=O)NCCCn2ccnc2)cc1`: -15.6%; for `COc1ccc(-c2nc(CN3CCCC(C(=O)NC4CCCC4)C3)c(C)o2)cc1` (stereo not drawn): -53.5%.
The same measure for `COc1ccc(C(=O)N/C(=C\c2cccs2)C(=O)N2CCN(C)CC2)cc1OC`: -33.9%; for `CS(=O)(=O)Nc1ccc(C(=O)N2CCN(c3ccccc3)CC2)cc1`: -31.4%; for `CC(C)(C)C(=O)N1CCN(c2ccnc3cc(Cl)ccc23)CC1`: -55.8%.
On to `Nc1nc(N2CCCCC2)nc(N(c2ccccc2)c2ccccc2)n1`, for which the “hERG current change (%, negative = inhibition) at 1uM” value is on record as 15.2%.
Take `CCOC(=O)c1ccc(CSc2nnc(N)s2)cc1`: the “hERG current change (%, negative = inhibition) at 1uM” value amounted to 5.39%.
